{
  "source": "PubChem BioAssay AID449762",
  "about": "(Southern Research Specialized Biocontainment Screening …, 2010)",
  "note": "In all, about 330,000 compounds went through this assay and about 1,900 (0.58%) were called active. Not shown: some 4% with an inconclusive outcome. These entries were drawn from the full list. Measured potencies and affinities stand elsewhere. Unmarked numbers belong to inactive results. No stated cut-off is given here; in the data, inconclusive means inhibition above about 70% without an active follow-up result; inactive means below that.",
  "data": [
    {"assay": "M. tuberculosis growth inhibition, HTS (AID 449762);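 further: bacterial growth assessed after seven days of incubation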", "settings": "M. tuberculosis H37Rv growth inhibition, 7H9 media; at 25 µM; active compounds read high", "units": {"inhibition": "%"}, "values": [
      {"smiles": "CCOc1ccc(NC(=O)CSc2nnc(COc3c(C)cccc3C)o2)cc1", "inhibition": -12.7},
      {"smiles": "COc1cc(NC(=O)Cc2ccccc2)c(C(=O)O)cc1OC", "inhibition": 5.42},
      {"smiles": "COc1ccc(-n2nnnc2CNC(=O)C(=O)c2c[nH]c3ccccc23)cc1", "inhibition": 1.52},
      {"smiles": "COc1ccc(-c2c(-c3ccccc3OC)sc3ccccc23)cc1OC", "inhibition": 11.5},
      {"smiles": "CCOC(=O)Cc1cn(C(=O)OC(C)(C)C)c2ccccc12", "inhibition": -4.41},
      {"smiles": "Cc1ccc(NC(=O)CNCc2cccs2)c(Br)c1", "inhibition": 1},
      {"smiles": "CC(=O)c1ccc(NC(=O)CNCc2cccs2)cc1", "inhibition": -3.9},
      {"smiles": "CSCCC(NC(=O)c1ccco1)C(=O)NC1CCC(C)CC1", "note": "(stereo unspecified)", "inhibition": -5.12},
      {"smiles": "O=S(=O)(c1ccc2c(c1)OCCO2)C1CCC(S(=O)(=O)c2c(F)cccc2F)CC1", "note": "(stereo unspecified)", "inhibition": -1.16},
      {"smiles": "CC[n+]1c(/C=C/N(C)c2ccccc2)oc2ccc(F)cc21", "inhibition": -7.16},
      {"smiles": "CC[n+]1c(/C=C/N(C)c2ccccc2)oc2ccc(Cl)cc21", "inhibition": -7.91},
      {"smiles": "COC(=O)c1ccc(NC(=O)CSc2nnc(C)n2CC2CCCO2)cc1", "note": "(stereo unspecified)", "inhibition": -1.12},
      {"smiles": "CC(OC(=O)c1cccc(NS(C)(=O)=O)c1)C(=O)Nc1ccc2c(c1)OCO2", "note": "(stereo unspecified)", "inhibition": -1.53},
      {"smiles": "Cc1ccc(/C=N/NC(=O)CSc2nc3ccccc3c(=O)n2-c2ccccc2C)s1", "inhibition": 6.56},
      {"smiles": "Cc1nn(-c2ccccc2)c(C)c1/C=N/NC(=O)c1cc(O)cc(O)c1", "inhibition": 0.86},
      {"smiles": "Cc1ccc(-n2c(SCC(=O)N/N=C/c3c(C)nn(-c4ccccc4)c3C)nc3ccccc3c2=O)cc1", "inhibition": 12},
      {"smiles": "Cc1cc(C(=O)N/N=C/c2c(C)nn(-c3ccccc3)c2C)n[nH]1", "inhibition": -1.35},
      {"smiles": "CCCCNC(=O)CSc1nnc(Cc2ccc(Cl)c(Cl)c2)c(=O)[nH]1", "inhibition": 4.24},
      {"smiles": "O=c1ccc(=O)n2n1CC(O)C2", "inhibition": 1.79},
      {"smiles": "Cc1cc(Cl)c(S(=O)(=O)Nc2ccc(S(=O)(=O)N3CCOCC3)cc2)cc1OCC(N)=O", "inhibition": 5.99},
      {"smiles": "CC(C)Cn1c(N)c(C(=O)COC(=O)Cc2cccc(C(F)(F)F)c2)c(=O)n(C)c1=O", "inhibition": 3},
      {"smiles": "CCOC(=O)N/N=C(C)/C=C/c1ccccc1", "inhibition": -3.41},
      {"smiles": "Cc1ccc(OCC(=O)NCc2cccnc2)cc1", "inhibition": -0.13},
      {"smiles": "CC1CCN(C(=O)c2ccc(CSc3nc4ccncc4n3Cc3ccc(F)cc3)cc2)CC1", "inhibition": -5.51},
      {"smiles": "CCCOc1ccc(CC(=O)NCC2(c3ccccc3)CCOCC2)cc1OC", "inhibition": 5.05},
      {"smiles": "Cc1ccc(N(CC(=O)NC2CCCC2)C(=O)CCC(=O)Nc2nccs2)cc1C", "inhibition": -7.45},
      {"smiles": "C=CCNC(=O)CN1CCC(n2nnc3cc(C(F)(F)F)ccc32)CC1", "inhibition": -4.99},
      {"smiles": "O=C(CN1CCC(n2nnc3ccccc32)CC1)NCc1cccs1", "inhibition": -0.03},
      {"smiles": "O=C(CN1C(=O)/C(=C/c2ccccc2)SC1=S)NC1C=CS(=O)(=O)C1", "note": "(stereo unspecified)", "inhibition": 2.53},
      {"smiles": "COc1cccc(C2C3=C(N=c4s/c(=C\\c5ccc(O)cc5)c(=O)n42)c2ccccc2CC3)c1OC", "note": "(stereo unspecified)", "inhibition": 65.1},
      {"smiles": "COc1cccc(C2C3=C(N=c4s/c(=C\\c5ccccc5O)c(=O)n42)c2ccccc2CC3)c1OC", "note": "(stereo unspecified)", "inhibition": 4.34},
      {"smiles": "COc1ccccc1NC(=O)c1ccccc1C(=O)N(C)Cc1ccccc1", "inhibition": -2.3},
      {"smiles": "Cc1cc(C)nc(SCC(=O)O)n1", "inhibition": 0.26},
      {"smiles": "O=C(c1ccc2nc[nH]c2c1)N1CCc2ccccc2C1", "inhibition": -3.52},
      {"smiles": "CCC(=O)Nc1ccc(C(=O)Cn2ncc(Cl)c(Cl)c2=O)cc1", "inhibition": -3.99},
      {"smiles": "Cc1ccc(NC(=O)CN(C)C(=O)Cn2ncc(Cl)c(Cl)c2=O)cc1", "inhibition": 28.7},
      {"smiles": "COc1ccc(CCC(=O)NCCCNC(=O)CCc2ccc(OC)cc2)cc1", "inhibition": 8.41},
      {"smiles": "CCCCc1cc(=O)oc2cc(C)cc(OC(C)C(=O)NC(Cc3c[nH]c4ccc(O)cc34)C(=O)O)c12", "note": "(stereo unspecified)", "inhibition": -11.4},
      {"smiles": "O=C(COC(=O)c1ccccc1Br)Nc1ccc(F)cc1", "inhibition": 45.4},
      {"smiles": "O=C(Nc1ccc(F)cc1)c1cccc(NC(=O)C2C3CC4OC(=O)C2C4C3)c1", "note": "(stereo unspecified)", "inhibition": -6.31},
      {"smiles": "O=C1CC(/C=C/c2ccncc2)=Nc2ccccc2N1", "inhibition": -0.65},
      {"smiles": "O=C1CC(/C=C/c2ccccc2)=Nc2ccccc2N1", "inhibition": -1.18},
      {"smiles": "CCCCNS(=O)(=O)c1ccc(NC(=O)Cc2ccc(OC)cc2)cc1", "inhibition": -0.2},
      {"smiles": "O=C(NCCCN1CCOCC1)c1cc(S(=O)(=O)N2CCOCC2)ccc1Cl", "inhibition": -0.79},
      {"smiles": "Cc1ccc(-n2c(C)c3c(C)nnc(C)c3c2C)cc1C", "inhibition": 39.9},
      {"smiles": "Cc1cc(-n2c(C)c3c(C)nnc(C)c3c2C)ccc1N", "inhibition": -1.53},
      {"smiles": "COc1cc(NS(C)(=O)=O)c(OC)cc1NC(=O)c1ccccc1", "inhibition": -13.2},
      {"smiles": "N#Cc1cccc2c1-c1ccccc1/C2=N/NC(N)=S", "inhibition": 11.6},
      {"smiles": "NC(=O)N/N=C1\\c2ccccc2-c2c(C(N)=O)cccc21", "inhibition": -8.45},
      {"smiles": "COc1cccc(C(=O)NCC2CCCN2S(=O)(=O)c2cccs2)c1", "note": "(stereo unspecified)", "inhibition": -3.52},
      {"smiles": "CCOC(=O)CNC(=S)n1ncnc1N", "inhibition": -5.34},
      {"smiles": "CNC(=S)n1cnc(N)n1", "inhibition": -9.24},
      {"smiles": "CCc1nc2nc(C)c(NS(=O)(=O)c3ccc(Br)s3)c(=O)n2[nH]1", "inhibition": -4.89},
      {"smiles": "CCC1CCCCN1C(=O)c1ccc2c(c1)C(=O)N(c1ccc(C)cc1)C2=O", "note": "(stereo unspecified)", "inhibition": 7.37},
      {"smiles": "CCc1ccc(NC(=S)NC2CC3CCCC(C2)N3Cc2ccccc2)cc1", "note": "(stereo unspecified)", "inhibition": 9.67},
      {"smiles": "CNC(=S)NC1CC2CCCC(C1)N2Cc1ccc(C)cc1", "note": "(stereo unspecified)", "inhibition": -9.32},
      {"smiles": "CNC(=S)NC1CC2CCC(C1)N2Cc1ccccc1", "note": "(stereo unspecified)", "inhibition": -6.1},
      {"smiles": "CCNC(=S)NC1CC2CCCC(C1)N2Cc1ccc(C)cc1", "note": "(stereo unspecified)", "inhibition": -6.09},
      {"smiles": "C/C(N)=C(/C#N)C(=O)COC(=O)CCSc1ccccc1Cl", "inhibition": -0.73},
      {"smiles": "O=C(Nc1ccc(Br)cc1Br)c1cccc2c1C(=O)N(C1CCCCC1)C2", "inhibition": 10.8},
      {"smiles": "CC(C)C[C@H](NC(=O)CCCn1nnc2ccccc2c1=O)C(=O)O", "inhibition": 7.06},
      {"smiles": "Cc1cc(C)c2c(CC(=O)NNC(=O)c3ccccc3)coc2c1", "inhibition": -11.5},
      {"smiles": "COc1cc(N=Nc2ccccc2C(=O)O)ccc1O", "inhibition": 5.29},
      {"smiles": "COc1ccc(N=Nc2ccc3ccccc3c2)c(O)c1", "inhibition": 53.5},
      {"smiles": "O=C(Nc1ccccn1)c1cc2ccccc2o1", "inhibition": 3.67},
      {"smiles": "Cc1ccnc(NC(=O)c2cc3ccccc3oc2=O)c1", "inhibition": 45.2},
      {"smiles": "O=C(CN1C(=O)NC2(CCCc3ccccc32)C1=O)NCCc1ccc(F)cc1", "note": "(stereo unspecified)", "inhibition": 1.6},
      {"smiles": "O=C(CSc1ccccc1)N1CCN(c2ccc(F)cc2)CC1", "inhibition": -5.77},
      {"smiles": "COc1cccc(/C=C/C(=O)OCC(=O)Nc2ccc(N3CCOCC3)cc2)c1OC", "inhibition": -2.5},
      {"smiles": "COC(=O)CSc1nnc(CNc2nc(-c3ccccc3)cs2)n1C", "inhibition": -7.67},
      {"smiles": "CC(C)OC(=O)CSc1nnc(CNc2nc(-c3ccccc3)cs2)n1C", "inhibition": 0.34},
      {"smiles": "COC(=O)[C@H](CC(C)C)NS(=O)(=O)N[C@@H](CC(C)C)C(=O)OC", "inhibition": -8.61},
      {"smiles": "CC1(C)Cc2c(sc(NC(=O)C(=O)N3CCCC3)c2C(=O)O)CO1", "inhibition": 1.82},
      {"smiles": "COC(=O)c1c(NC(=O)C(=O)N2CCCCC2)sc2c1CC(C)(C)OC2", "inhibition": 5.56},
      {"smiles": "COc1ccc2ccc3c(c2c1)N=CC1(O3)N(C)c2ccccc2C1(C)C", "note": "(stereo unspecified)", "inhibition": -4.4},
      {"smiles": "COc1ccc(N2CCN(C(=O)COCC(=O)O)CC2)cc1", "inhibition": -6.23},
      {"smiles": "COc1ccc(C(=O)NCCS(=O)(=O)N2CCN(C(=O)c3ccco3)CC2)cc1", "inhibition": -5.88},
      {"smiles": "COc1ccc(C(=O)CSc2n[nH]c(=O)[nH]c2=O)cc1", "inhibition": -1.42},
      {"smiles": "O=C(CSc1n[nH]c(=O)[nH]c1=O)c1ccccc1", "inhibition": 51.6},
      {"smiles": "COc1ccc(NC(=S)NC2CCCCC2)c(OC)c1", "inhibition": 4.99},
      {"smiles": "CCOc1ccccc1C(=O)N1CCN=C1SCc1cccnc1", "inhibition": 10.2},
      {"smiles": "O=C(c1ccco1)N1CCN(S(=O)(=O)c2ccc(Cl)s2)CC1", "inhibition": -11.2},
      {"smiles": "O=C(c1cc2ccccc2o1)N1CCN(S(=O)(=O)c2cccs2)CC1", "inhibition": 0.69},
      {"smiles": "CCOC(=O)Cc1nnc(NC(=O)c2ccccc2OC)s1", "inhibition": -7.9},
      {"smiles": "N#Cc1ccc(S(=O)(=O)N2CCCN(c3nc4ccc(Cl)cc4s3)CC2)cc1", "inhibition": -8.22},
      {"smiles": "O=[N+]([O-])c1ccc(N2CCN(Cc3ccc(Br)o3)CC2)cc1", "inhibition": 2.93},
      {"smiles": "Clc1ccc(N2CCN(Cc3ccc(Br)o3)CC2)cc1", "inhibition": 0.17},
      {"smiles": "COc1ccc(N(CC(=O)N/N=C/c2ccco2)S(=O)(=O)c2ccccc2)cc1", "inhibition": -4.51},
      {"smiles": "O=C(c1ccoc1)N1CCC(CO)(CCc2ccccc2)CC1", "inhibition": -5.69},
      {"smiles": "O=C(COc1ccccc1[N+](=O)[O-])Nc1ccccc1N1CCCCC1", "inhibition": -4.5},
      {"smiles": "COC(=O)c1c(C)[nH]c(C(=O)/C=C/c2ccccc2Cl)c1C", "inhibition": 3.39},
      {"smiles": "O=C(Nc1sc2c(c1C(=O)NCc1cccnc1)CCCC2)c1ccco1", "inhibition": -2.45},
      {"smiles": "O=C(COc1ccccc1)Nc1sc2c(c1C(=O)NCc1cccnc1)CCCC2", "inhibition": -7.35},
      {"smiles": "O=C(Nc1c2c(nn1-c1ccc(F)cc1)CS(=O)(=O)C2)c1ccc2c(c1)OCO2", "inhibition": -6.48},
      {"smiles": "Cn1cc(/C=C/C(=O)c2ccccc2)c2ccccc21", "inhibition": 58.1},
      {"smiles": "COc1ccc(C(=O)/C=C/c2cn(CC(O)CN3CCN(C)CC3)c3ccccc23)cc1OC", "note": "(stereo unspecified)", "inhibition": 8.14}
    ]}
  ]
}
